The nature of assay [1]: compound effects on lung adenocarcinoma cell viability – A549, calcein-AM fluorescence, 48 h, basal, profiling panel (AID 1162). Note: test concentration not given here. To be noted: higher = more signal.
Assay [2] can be described thus: compound effects on differentiated 3T3-L1 adipocyte viability – cell-based, 3T3-L1 adipocytes, calcein-AM fluorescence, 48 h, basal, profiling panel (AID 1163). Note: test concentration not given here. To be noted: 3T3-L1 adipocytes viability, higher = more signal.
Assay [3] can be described thus: compound effects on hepatocellular carcinoma cell viability – HepG2, calcein-AM fluorescence, 48 h, basal, profiling panel (AID 1164). Note: test concentration not given here. As to conditions: higher = more signal.
Assay [4] is described as follows: compound effects on multiple myeloma cell viability – MM1S, calcein-AM fluorescence, 48 h, basal, profiling panel (AID 1165).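 Note: viability of MM1S multiple myeloma cells under basal unstimulated conditions; test concentration not given here.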 To be noted: higher = more signal.
Assay [5] is described as follows: calcein-AM signal in unstimulated myeloma cells – cell-based, calcein-AM fluorescence, 48 h, PK04 Diversity Set, profiling panel (AID 1166).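 Note: cells grown under basal conditions without added stimulus; test concentration not given here.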 To be noted: RPMI8226 myeloma viability, higher = more signal.
The nature of assay [6]: JC-1 mitochondrial signal, unstimulated HepG2 cells – cell-based, JC-1 fluorescence, 24 h, 100 nL compound, profiling panel (AID 1167). Note: test concentration not given here. As to conditions: HepG2 mitochondrial potential, higher = more signal.
A short description of assay [7]: JC-1 mitochondrial signal, unstimulated adipocytes – cell-based, JC-1 fluorescence, 3T3-L1 adipocytes, 24 h, 100 nL compound, profiling panel (AID 1168). Note: test concentration not given here. To be noted: JC-1 mitochondrial fluorescence, higher = more signal, called active from +8 up or from −8 down.
Assay [8] is described as follows: JC-1 mitochondrial signal, unstimulated myeloma cells – cell-based, JC-1 fluorescence, RPMI8226, 24 h, 100 nL compound, profiling panel (AID 1169). Note: test concentration not given here. As to conditions: JC-1 mitochondrial potential fluorescence, higher = more signal.
A short description of assay [9]: JC-1 mitochondrial signal, unstimulated MM1S myeloma – cell-based, JC-1 fluorescence, 24 h, 100 nL compound, profiling panel (AID 1170). Note: test concentration not given here. As to conditions: MM1S mitochondrial potential, higher = more signal.
Assay [10] can be described thus: resazurin metabolic signal in A549 cells – cell-based, resazurin fluorescence, 24 h, PK04 Diversity Set, profiling panel (AID 1171). Note: test concentration not given here. As to conditions: A549 viability, higher = more signal, called active from +8 up or from −8 down.
Assay [11] can be described thus: resazurin metabolic signal in HepG2 cells – cell-based, resazurin fluorescence, 24 h, PK04 Diversity Set, profiling panel (AID 1172). Note: test concentration not given here. As to conditions: HepG2 viability, higher = more signal. (The colour change of resazurin is a common sign of viable cells or microbes.)
Assay [12] is described as follows: budding yeast growth changes without added modifier – OD600, strain BY4716, 24 h, basal condition, primary screen (AID 1173). To be noted: S. cerevisiae BY4716 growth, OD600, 24 h; higher = more signal, called active from +8 up or from −8 down.
Assay [13] is described as follows: viability profiling in MM1S myeloma cells – cell-based, resazurin fluorescence, basal, 24 h, PK04 Diversity Set, profiling panel (AID 1174). Note: test concentration not given here. As to conditions: higher = more signal, called active from +8 up or from −8 down.
Assay [14] has as its target Dihydroorotate dehydrogenase (quinone), mitochondrial (Plasmodium falciparum (isolate 3D7)) (UniProt Q08210). As to the kind of experiment: inhibition of P. falciparum DHODH – biochemical, C-terminal His tag, absorbance 600 nm, primary screen (AID 1175).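 Note: recombinant parasite enzyme with a five histidine tag at its C terminus; test concentration not given here.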 As to conditions: PfDHODH enzyme, DCIP absorbance 600 nm; higher = more signal, called active from +8 up or from −8 down.

The nature of assay [15]: inhibition of PAO1 biofilm formation – strain PAO1, LB-PBS medium, absorbance 600 nm, primary screen (AID 1176). Note: test concentration not given here. As to conditions: P. aeruginosa PAO1 growth/biofilm, A600, 12 h; higher = more signal.
A short description of assay [16]: growth modulation of vineyard yeast isolate – strain RM11-1a, OD600, basal, 24 h, primary screen (AID 1177).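 Note: cultures grown under basal conditions with no added stressor; test concentration not given here.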 To be noted: S. cerevisiae RM11-1a growth, OD600, 24 h; higher = more signal, called active from +8 up or from −8 down.
A short description of assay [17]: growth of efflux-deficient E. coli DRC39 – strain DRC39, OD650, 24 h, E. coli filamentation inducers, primary screen (AID 1178).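 Note: growth measured as culture turbidity by optical density at 650 nm; test concentration not given here.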 As to conditions: E. coli DRC39 acrAB, higher = more signal, called active from +8 up or from −8 down.
A short description of assay [18]: growth of efflux-deficient E. coli DRC39 – strain DRC39, OD650, 48 h, E. coli filamentation inducers, primary screen (AID 1179).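 Note: screen aims at cell division blockers that make cells filament.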 As to conditions: E. coli DRC39 delta-acrAB growth, higher = more signal, called active from +8 up or from −8 down.
Assay [19] can be described thus: viability profiling in RPMI8226 myeloma cells – cell-based, resazurin fluorescence, basal, 24 h, PK04 Diversity Set, profiling panel (AID 1180).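 Note: RPMI8826 multiple myeloma cell line at 5000 cells per well; test concentration not given here.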 To be noted: higher = more signal.
The target in assay [20] is E3 ubiquitin-protein ligase XIAP (Homo sapiens) (UniProt P98170). As to the kind of experiment: small molecules binding XIAP protein – biophysical, small-molecule microarray, fluorescence 635 nm, primary screen (AID 1181).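 Note: score merges 667 nm emission and signal to noise over triplicate slides.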 To be noted: higher = more signal.
Chain of E3 ubiquitin-protein ligase XIAP (Homo sapiens) (P98170 whole entry, looked up): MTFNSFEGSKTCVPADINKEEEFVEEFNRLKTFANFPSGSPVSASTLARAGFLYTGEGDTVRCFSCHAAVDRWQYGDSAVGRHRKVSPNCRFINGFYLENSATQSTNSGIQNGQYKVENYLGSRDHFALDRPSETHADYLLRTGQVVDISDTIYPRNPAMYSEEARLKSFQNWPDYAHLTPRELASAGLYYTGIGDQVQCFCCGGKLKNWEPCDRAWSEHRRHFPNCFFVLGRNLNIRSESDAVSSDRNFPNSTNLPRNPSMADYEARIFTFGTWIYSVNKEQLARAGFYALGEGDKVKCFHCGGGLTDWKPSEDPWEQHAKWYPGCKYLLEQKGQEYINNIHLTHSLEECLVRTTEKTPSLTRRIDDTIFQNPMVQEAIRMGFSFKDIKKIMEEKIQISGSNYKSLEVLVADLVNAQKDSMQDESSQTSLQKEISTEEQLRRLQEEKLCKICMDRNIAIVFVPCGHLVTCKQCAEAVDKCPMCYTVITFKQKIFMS

Active and inactive are the calls of the source. Unless noted, the rule behind the calls is not given here.

Chain of Dihydroorotate dehydrogenase (quinone), mitochondrial (Plasmodium falciparum (isolate 3D7)) (Q08210 whole entry, looked up): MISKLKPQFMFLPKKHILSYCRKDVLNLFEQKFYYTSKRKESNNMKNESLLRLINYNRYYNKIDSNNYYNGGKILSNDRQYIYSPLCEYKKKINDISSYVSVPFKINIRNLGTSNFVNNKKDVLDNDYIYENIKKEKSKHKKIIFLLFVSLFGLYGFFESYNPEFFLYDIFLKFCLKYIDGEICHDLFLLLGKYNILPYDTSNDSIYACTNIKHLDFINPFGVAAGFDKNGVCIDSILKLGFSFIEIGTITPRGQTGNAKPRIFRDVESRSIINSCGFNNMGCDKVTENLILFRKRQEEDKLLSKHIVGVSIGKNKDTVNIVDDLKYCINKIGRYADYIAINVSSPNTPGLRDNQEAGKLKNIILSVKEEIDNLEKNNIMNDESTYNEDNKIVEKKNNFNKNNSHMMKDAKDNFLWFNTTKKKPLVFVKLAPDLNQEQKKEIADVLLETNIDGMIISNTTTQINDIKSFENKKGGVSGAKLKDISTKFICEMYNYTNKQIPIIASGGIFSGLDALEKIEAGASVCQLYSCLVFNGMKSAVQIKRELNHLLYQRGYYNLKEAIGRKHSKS

For `[N-]=[N+]=Nc1ccccc1C[C@]1(C(=O)NCCN2CCOCC2)N=C(c2ccc(OCCCO)cc2)O[C@H]1c1ccccc1`, the z-score is -0.0454 in assay [1]; 0.0937 in [2]; -0.256 in [3]; -0.0793 in assay [4]; -0.26 in assay [5]; 0.771 in [6]. Also, the z-score in assay [7] was 0.00214 (inactive); in [8] it was -0.309; in [9], -0.777; in assay [10], 1.24 (inactive); in [11], 0.224; in assay [12], -3.1 (inactive). Further, the z-score is -0.359 (inactive) in assay [13]; 0.565 (inactive) in assay [15]; -0.52 (inactive) in [16]; 0.148 (inactive) in assay [17]; -0.338 (inactive) in assay [18]; -0.554 in assay [19]. The composite z-score in assay [14] is -0.0351 (inactive); in assay [20], 0.0679.

Turning to `C=C(C(=O)CC[C@H](OC(C)=O)c1ccc(OCCO)cc1)C(C)C`, the z-score in [1] was -0.809; in [2] it was -0.38; in [3], -1.22; in assay [4] it was -0.984; in assay [5], -1.73; in assay [6] it was -1.05. The z-score is -0.00642 (inactive) in assay [7]; 0.364 in assay [8]; 0.19 in [9]; -0.358 (inactive) in [10]; 0.163 in assay [11]; -16.2 (active) in assay [12]. The z-score in assay [13] is 0.192 (inactive); in assay [15], -1.21 (inactive); in [16], -21.4 (active); in [17], -0.135 (inactive); in [18], 0.204 (inactive); in assay [19], -0.349. In addition, the figures for the composite z-score in assay [14] and in [20] were -8.01 (active) and -0.177, respectively.

`Cc1ccc(S[C@]2(C(=O)O)CC(=O)N(C3Cc4ccccc4C3)[C@@H]2c2ccc(CO)cc2I)cc1`: the z-score in assay [1] is 0.214; in [2] it was 0.278; in assay [3], -0.671; in [4], -2.95; in [5], -2.88; in assay [6], 0.0324. Also, the z-score was -0.939 (inactive) in [7]; -0.137 in assay [8]; -0.717 in assay [9]; 0.477 (inactive) in [10]; 0.186 in assay [11]; -1.99 (inactive) in [12]. For the same compound, the z-score in assay [13] was -1.95 (inactive); in assay [15] it was -0.109 (inactive); in assay [16], -0.219 (inactive); in assay [17], 0.602 (inactive); in assay [18], 0.447 (inactive); in assay [19] it was -1.78. In addition, the composite z-score in [14] was 0.0058 (inactive); in assay [20], -0.0726.

For `NC(=O)NCC#Cc1ccc2c(c1)[C@]1(C(=O)N2)[C@H](C(=O)NC[C@H](O)c2ccccc2)[C@H]2C(=O)O[C@H](c3ccccc3)[C@H](c3ccccc3)N2[C@@H]1c1ccc(O)cc1`, the z-score is 0.423 in [1]; -1.13 in [2]; -0.284 in assay [3]; -1.32 in assay [4]; 0.579 in assay [5]; -3.36 in assay [6]. Moreover, the z-score in assay [7] is -2.46 (inactive); in [8], -1.16; in [9], -1.49; in [10], -0.471 (inactive); in [11], -0.0042; in [12] it was 1.56 (inactive). Also, the z-score is -0.027 (inactive) in assay [13]; 1.32 (inactive) in assay [15]; 2.12 (inactive) in assay [16]; 0.346 (inactive) in [17]; 0.0233 (inactive) in assay [18]; -0.518 in [19]. Moreover, the composite z-score in assay [14] is 0.389 (inactive); in assay [20] it was 0.15.

For the compound `CC(=O)NCCCC[C@@H]1NC(=O)[C@@H]2C[C@H](C(=O)NCCCCCCNC(=O)CS)[C@H](c3ccc(O)cc3)N2C1=O`, the z-score in assay [1] was -0.503; in [2], -0.683; in assay [3] it was 0.366; in assay [4], 0.0337; in [5], -0.66; in assay [6], -0.638. The z-score in assay [7] is -0.744 (inactive); in assay [8], -0.0931; in assay [9], -0.795; in assay [10], -0.363 (inactive); in assay [11] it was 0.107; in assay [12], -0.688 (inactive). Also, the z-score in [13] was -0.568 (inactive); in [15] it was -0.434 (inactive); in [16], 0.208 (inactive); in assay [17], -0.356 (inactive); in assay [18], -0.214 (inactive); in assay [19], -0.763. The composite z-score in [14] is -0.344 (inactive); in [20], -0.0773.

In the case of `CCCCC(O)C1C=CC2C(=O)N(C3CCCCC3)C(=O)C2N1Nc1ccc(OC)cc1` (stereo not given), the z-score in [1] was -0.875; in [2], 0.325; in assay [3], -0.572; in assay [4], 0.0802; in assay [5] it was -1.22; in assay [6], -0.307. Moreover, the z-score in assay [7] was -0.109 (inactive); in assay [8], -0.111; in assay [9] it was 0.024; in assay [10], 0.112 (inactive); in assay [11], -0.414; in [12], -2.57 (inactive). For the same compound, the z-score in [13] is -0.496 (inactive); in assay [15], 0.89 (inactive); in assay [16], 0.669 (inactive); in [17], -1.01 (inactive); in assay [18] it was -0.584 (inactive); in [19], -0.369. For the same compound, the composite z-score in assay [14] is 1.12 (inactive); in [20], 0.0617.

For `O=C(NCc1ccccc1)[C@]1(CCS(=O)(=O)c2ccccc2)N=C(c2ccc(OCCCO)cc2)O[C@@H]1c1ccccc1`, the z-score in [1] is -0.649; in assay [2], 0.0335; in assay [3], -0.708; in assay [4] it was -0.478; in assay [5], -0.651; in [6], 1.24. Further, the z-score in assay [7] was 0.499 (inactive); in [8], -0.762; in assay [9] it was -1.75; in assay [10], -0.704 (inactive); in assay [11] it was 0.0669; in assay [12], 1.08 (inactive). Further, the z-score in [13] was -0.866 (inactive); in [15], 0.0937 (inactive); in [16], 1.91 (inactive); in [17] it was 0.79 (inactive); in assay [18], 1.05 (inactive); in [19], 0.253. For the same compound, the composite z-score in [14] was -0.549 (inactive); in [20], 0.323.

For the compound `COCCOC(=O)N1C(=O)[C@@]2(c3cc(C#CCNC(N)=O)ccc31)[C@H](c1ccc(O)cc1)N1[C@H](c3ccccc3)[C@H](c3ccccc3)OC(=O)[C@H]1[C@@H]2C(=O)Nc1nc2ccccc2s1`, the z-score in assay [1] was 1.7; in [2], 0.663; in assay [3] it was 0.461; in assay [4], 0.553; in [5] it was -0.397; in assay [6], -2.95. The z-score was 1.56 (inactive) in assay [7]; -1.03 in assay [8]; 0.189 in [9]; 1.69 (inactive) in assay [10]; 1.51 in assay [11]; -2.16 (inactive) in [12]. Moreover, the z-score is 1.38 (inactive) in [13]; 3.22 (inactive) in assay [15]; -2.47 (inactive) in assay [16]; 2.74 (inactive) in assay [17]; 2.74 (inactive) in [18]; 0.803 in assay [19]. For the same compound, the composite z-score was -1.96 (inactive) in assay [14] and -0.115 in [20].

With `COCCOC(=O)N1C(=O)[C@@]2(c3cc(C#CCCO)ccc31)[C@H](c1ccccc1OCCO)N1[C@H](c3ccccc3)[C@H](c3ccccc3)OC(=O)[C@H]1[C@@H]2C(=O)N1CCN(c2ncccn2)CC1`, the z-score is -0.442 in assay [1]; -0.692 in assay [2]; 0.0682 in assay [3]; -0.448 in assay [4]; -0.0718 in assay [5]; 0.609 in assay [6]. Moreover, the z-score was 0.188 (inactive) in assay [7]; -0.0523 in assay [8]; -1.1 in assay [9]; -0.467 (inactive) in [10]; -0.0071 in assay [11]; 1.42 (inactive) in [12]. Moreover, the z-score is -0.285 (inactive) in [13]; 1.6 (inactive) in assay [15]; 2.18 (inactive) in [16]; -0.0933 (inactive) in assay [17]; -0.27 (inactive) in [18]; -0.803 in [19]. Further, the composite z-score in assay [14] is -0.465 (inactive); in [20], -0.0304.

Source of the values: PubChem BioAssay.
